Compound activity deposited in PubChem by several laboratories.
CYP2C9 activ – increases human cytochrome P450 2C9 activity; P11712; recombinant CYP2C9, luciferin-H conversion, luminescence; hits give high values; factor 1 = untreated enzyme, 0 = blocked; activation factor at 5 µM; 96,000 tested, 1.4% active; AID 1024;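 active = activation factor of 2 or more for CYP2C9 at a 5 µM dose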
CYP2C19 inh – human CYP2C19 inhibition. P33261. CYP2C19 Supersomes, luciferin-H EGE luminescence, 30 min. inhibition, % at 5 µM. 96,000 tested, 21% active;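 active = CYP2C19 inhibition above a set limit at 5 µM in the primary screen, cut at about 50% in these data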
CYP2C9 inhib – human CYP2C9 inhibition; P11712; CYP2C9 Supersomes, luciferin-H conversion, luminescence; inhibition, % at 5 µM; 96,000 tested, 20% active; AID 777;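 active = blocking of liver enzyme CYP2C9 beyond about 50% at 5 µM, limit read from the data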
CYP2C19 activ – increases human CYP2C19 enzyme activity | activation factor at 5 µM | P33261 | recombinant CYP2C19, luciferin-H EGE luminescence; hits give high values; 0 = fully inhibited enzyme, 1 = untreated enzyme | 96,000 tested, under 10 active;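 active = activation factor of at least 2 at 5 µM in the primary screen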
sEH activator – activators of human soluble epoxide hydrolase | P34913 | activation, % at 2 µM | 91,000 tested, 0.04% active | purified human sEH enzymatic activity, activator screen; in the data active = activation above about 37%
sEH inhibitor – inhibitors of human soluble epoxide hydrolase; inhibition, % at 2 µM; recombinant human sEH enzymatic activity assay; AID 707; 91,000 tested, 0.34% active; in the data active = inhibition above about 80%
Hits are given with their value; . = inactive; / = not tested or not shown. Only some compounds are listed: those with a hit (about 27% of all), similar ones and a draw of the others.

SMILES | CYP2C9 activ | CYP2C19 inh | CYP2C9 inhib | CYP2C19 activ | sEH activator | sEH inhibitor
Cc1cccc(NC(=S)NNC(=O)c2ccc(Br)o2)c1 | . | . | 56 | . | . | .
Cc1cc(Cl)cc(Br)c1OCCCCn1cncn1 | . | 98 | 73 | . | . | .
COc1cccc(C(=O)N2CCSC2=S)c1 | . | 62 | . | . | . | .
CCC(C)OC(=O)C1=C(C)NC(=O)NC1c1ccc(F)cc1 (stereo unspecified) | . | 95 | . | . | . | .
CCN1CCN(CCC(=O)Nc2ccc3c(c2)OCO3)CC1 | / | / | / | / | . | .
O=C(CCSc1ccc(F)cc1)Nc1ccc(-n2cnnn2)cc1 | . | 59 | . | . | . | .
CCc1c(C(C)S(=O)(=O)c2ccc(C)cc2)[nH]c(=O)n1-c1ccc(C)cc1 (stereo unspecified) | . | 58.8 | . | . | . | .
CCn1c(SCC(=O)Nc2ccc(C)cc2)nnc1-c1ccc(O)cc1 | / | / | / | / | . | .
COc1cc(C2C3C(C)N(C)C(=O)N(C)C3N(C)C(=O)N2C)ccc1O (stereo unspecified) | . | 87.4 | . | . | . | .
Cc1cc(NC(=O)CCC(=O)N(c2ccccc2)C(C(=O)NCC2CCCO2)c2cccnc2)no1 (stereo unspecified) | . | . | . | . | . | .
Cc1ccc(-n2c(Cc3cccs3)nnc2SCC(=O)Nc2ccc(F)c(F)c2)cc1 | . | . | . | . | . | .
COc1ccccc1-c1ccc(Nc2cccc(C(C)=O)c2)nn1 | . | 79.9 | . | . | . | .
CCNC(=S)N/N=C/c1ccco1 | . | . | . | . | . | .
CCOc1ccc(NC(=O)c2ccccc2CO)cc1 | . | . | . | . | . | .
Cc1ccc2nc(SC(C)C(=O)N3CCCC3)[nH]c2c1 (stereo unspecified) | / | / | / | / | . | .
CCc1nnc(NC(=O)CC(CN(C)S(=O)(=O)c2ccccc2)c2ccccc2)s1 (stereo unspecified) | . | . | . | . | . | .
Cc1cccc(C(=O)Nc2ccccc2C(=O)OCc2c(C)noc2C)c1 | . | . | 86.2 | . | . | .
COC(=O)c1c(C)n(-c2ccc(C)cc2)c2ccc(O)cc12 | . | 53 | . | . | . | .
CCCNC(=O)c1cc(OC)c(OC)cc1[N+](=O)[O-] | . | . | . | . | . | .
Cc1cc(C)c2c(N)c(C(=O)NCC3CCCCC3)sc2n1 | . | . | . | . | . | .
O=C(NC1CCC(NC(=O)C(F)(F)C(F)F)CC1)C(F)(F)C(F)F (stereo unspecified) | . | . | . | . | / | /
Cc1ccc(C)c(S(=O)(=O)NCc2cccnc2)c1 | / | / | / | / | . | .
CSC1=NC(NCCCO)c2c(sc3c2CC(C)(C)OC3)N1 (stereo unspecified) | . | . | . | . | . | .
COc1cccc(OCc2nc3ccccc3c(=O)n2N)c1 | . | . | . | . | . | .
c1ccc(OCc2nc(-c3ccccc3)no2)cc1 | . | 72.2 | . | . | . | .
SMILES | CYP2C9 activ | CYP2C19 inh | CYP2C9 inhib | CYP2C19 activ | sEH activator | sEH inhibitor
COc1ccc(-n2nc(C(=O)O)c3ccccc3c2=O)c(OC)c1 | . | . | . | . | / | /
Cc1ccc(NC(=O)CSc2nnc(Cn3cnc4ccccc43)o2)c(C)c1 | / | / | / | / | . | .
Cc1ccc(-c2nn3c(C)nnc3c3ccccc23)cc1S(=O)(=O)NCc1ccco1 | . | . | . | . | . | .
COc1nc(-c2ccc(Cl)cc2)ccc1-c1noc(-c2ccco2)n1 | . | . | . | . | . | .
COC(=O)C(Cc1ccc(O)cc1)NC(=O)C(C)Oc1ccccc1 (stereo unspecified) | . | 94 | 58 | . | . | .
Nn1c(SCC(=O)NC(=O)NCc2ccco2)nnc1-c1ccc(OC(F)F)cc1 | . | 71 | . | . | . | .
CCOc1ccc(C2CC(=O)c3c([nH]c(C(=O)OC)c3C)C2)cc1OC (stereo unspecified) | . | . | 52 | . | . | .
Fc1ccc2[nH]c3c(N4CCN(C5CCCCC5)CC4)ncnc3c2c1 | . | 67 | 76 | . | / | /
COC(=O)c1ccc(NC(=O)Cc2ccccc2)cc1 | . | 83 | 70 | . | . | .
Cc1ccc(C(=O)COC(=O)CCC(=O)NC2CCCCC2)cc1C | . | . | . | . | . | .
COc1cccc(OC)c1OCCCOc1c(OC)cccc1OC | . | 76 | . | . | . | .
COc1ccc(CN(C(C)=O)c2cccc(C)c2C)cc1 | . | 99 | 68 | . | . | .
